Screening data from PubChem.
PHOSPHO1 inh – PHOSPHO1 (human) inhibition; Q8TCT1; recombinant PHOSPHO1, absorbance phosphatase assay; inhibition, % at 13.3 µM; 290,000 tested, 1.1% active; AID 1565; in the data active means inhibition above about 60%
Target sequence (Q8TCT1 whole entry, looked up): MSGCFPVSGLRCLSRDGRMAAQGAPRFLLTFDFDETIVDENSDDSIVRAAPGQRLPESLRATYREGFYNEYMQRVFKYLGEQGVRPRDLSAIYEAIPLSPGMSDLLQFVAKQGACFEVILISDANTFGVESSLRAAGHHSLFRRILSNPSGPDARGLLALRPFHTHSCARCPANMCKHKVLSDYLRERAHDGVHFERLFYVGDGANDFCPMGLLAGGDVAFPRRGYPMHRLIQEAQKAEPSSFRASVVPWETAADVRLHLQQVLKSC
TMEM16A inh – inhibitors of mouse TMEM16A calcium-activated chloride channel | Q8BHY3 | AID 588511 | HEK293 TMEM16A/YFP iodide influx fluorescence, ionomycin | 310,000 tested, 1.2% active | normalized B-score (activity score, 25-100; higher = stronger inhibition) at 10 µM;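 active means ratio plate-corrected score three or more library SD toward inhibition, starting fluorescence score within five deviations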;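 further: score derived from kinetic fluorescence span divided by baseline fluorescence per well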
CHT allo act – allosterically activates the human high affinity choline transporter; CHT-expressing cells, membrane potential dye, choline EC20; hits give high values; LV-AA mutant CHT in HEK293 cells; B-score at 10 µM; Q9GZV3; 310,000 tested, 0.49% active;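 active means initial fluorescence not abnormally high and integrated response B-score, plate-corrected, over 3 SD above library mean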
HDAC3 inhib – human HDAC3 inhibition; O15379; recombinant HDAC3, fluorogenic peptide/trypsin coupled, fluorescence; inhibition, % at 8.3 µM; AID 2718; 320,000 tested, 0.15% active; in the data active means inhibition above about 26%, passing the limit was not always enough
CHT block – human CHT choline transport inhibition | AID 488975 | 310,000 tested, 0.86% active | Q9GZV3 | B-score at 10 µM | CHT-expressing cells, membrane potential dye, choline response; hits give low values;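 active means B-score over 3 SD under the library average, and starting fluorescence ratio not unusually high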;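 further: choline stimulus applied at its EC90 after an EC20 pre-addition; B-score computed on integrated fluorescence ratio after choline addition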
TMEM16A act – activates or potentiates the mouse TMEM16A chloride channel; HEK293 TMEM16A/YFP-H148Q/I152L, iodide quench fluorescence; hits give low values; B-score at 10 µM; 340,000 tested, 0.3% active; AID 623877;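 active means fluorescence-ratio B-score plate-corrected deviation score at least 3 library SD below zero, with starting fluorescence score within 5 deviations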;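 further: channel opened by trigger with iodide after compound preincubation; score built on the fluorescence ratio of max minus min over baseline; more negative score means more quench and so TMEM16A activation or potentiation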
Numbers without * were called inactive; i = inactive; ? = inconclusive; . = no result given. Compounds with a hit are over-represented: about 3.2% of the library has one in this group of screens.

SMILES | PHOSPHO1 inh | TMEM16A inh | CHT allo act | HDAC3 inhib | CHT block | TMEM16A act
CCN1CCN(c2c(Cl)cccc2NC(=O)c2ccc([N+](=O)[O-])o2)CC1 | 10 | i | 7.1* | -8 | i | i
CN(C)S(=O)(=O)c1ccc(S(=O)(=O)N(Cc2ccco2)Cc2ccccc2Cl)cc1 | 41 | i | i | -5 | i | -19*
O=C(Nc1ncccc1O)c1ccc(Oc2ccccc2)cc1 | 47 | i | i | 56* | i | i
O=C(COc1ccc(Br)cc1Br)NC(=S)N1CCCc2ccccc21 | 83* | i | i | 4 | i | i
CCCn1nnc(NC(=S)NC(=O)CC)n1 | 60* | i | i | -7 | i | i
Clc1ccc(C[n+]2cc(-c3ccccc3)n3c2CCCCC3)c(Cl)c1 | 60* | i | i | 0 | i | i
O=C(Cn1nc(-c2ccccc2Cl)ccc1=O)Nc1ccccc1-c1ccccc1 | -3 | i | i | 0 | i | i
Cc1csc2nc(CSc3nc4ccccc4o3)cn12 | 61* | i | i | 1 | i | i
Cc1cccc(NC(=O)CNC(=O)c2cc(C3CC3)nn2-c2ccccc2)c1C | . | . | . | . | . | i
Cc1ccc(-n2nc3c(=O)n(C(C)C(=O)NCCc4cccs4)nc(C)c3c2C)cc1 (stereo not drawn) | 13 | i | i | 2 | -5.5* | i
CCc1ccc(Nc2nc(N)nc(CSc3nc4ccccc4s3)n2)cc1 | -1 | i | i | ? | i | i
O=C(Nc1ccc(F)cc1)c1ccccc1Oc1ccc(C(F)(F)F)cc1[N+](=O)[O-] | -12 | i | i | 13 | i | i
Cc1cc(C(C#N)c2ccc(Cl)cc2)c(Cl)cc1NC(=O)c1cc(I)cc(I)c1O (stereo not drawn) | . | 100* | i | 2 | i | i
CC(=O)Nc1cc2c(cc1[N+](=O)[O-])-c1ccccc1C2O (stereo not drawn) | . | . | . | . | . | i
Cc1cc[n+](-c2[nH]c(=O)sc2/C=N/NC([S-])=Nc2ccccc2)cc1 | -4 | i | i | 2 | i | -5*
COc1ccc(OCc2nnc(SCC(=O)N3CCCc4ccccc43)n2-c2ccc(C)cc2)cc1 | 7 | i | i | 8 | i | i
CCC(C)(C)NC(=O)C1CCCN(S(=O)(=O)c2ccc3c(c2)CC(C)N3C(=O)C2CC2)C1 (stereo not drawn) | 63* | i | i | 6 | i | i
CC(=O)Nc1ccc(S(=O)(=O)NCCS(=O)(=O)N2CCN(c3ccccc3)CC2)cc1 | 30 | i | i | -5 | i | i
CSCCC(NS(=O)(=O)c1ccc2[nH]c(=O)c(=O)[nH]c2c1)C(=O)O (stereo not drawn) | 30 | i | i | 4 | i | i
Cn1c(Cc2c[nH]c3ccccc23)n[nH]c1=S | 89* | i | i | 5 | i | i
NC(=O)C[C@H](N)c1cn([C@@H](CC(N)=O)C(=O)N2CCNCC2)nn1 | . | i | i | -4 | i | -10*
CCN(CC)c1ccc(C=C2SC(=S)NC2=O)cc1 | . | . | . | . | . | -5.1*
CCCCCCCn1c(=N)n(CC(O)c2ccco2)c2ccccc21 (stereo not drawn) | 33 | i | i | -15 | i | i
Cc1ccc2cc(C(c3nnnn3C(C)(C)C)N3CCCCCC3)c(=O)[nH]c2c1 (stereo not drawn) | 102* | i | i | . | i | i
O=C1C2ON(c3ccccc3)C(c3cccnc3)C2C(=O)N1c1ccccc1 (stereo not drawn) | -34 | i | i | 2 | i | i
COC(=O)C1=C(C(=O)OC)SC2(S1)C(C(=O)OC)=C(C(=O)OC)SC1=C2c2cc(C)ccc2NC1(C)C | 98* | i | i | 9 | i | i
CC(C)Cc1ccc(CN2CCCC(NC(=O)c3ccoc3)C2)cc1 (stereo not drawn) | 43 | i | i | . | i | i
Cc1ccc(S(=O)(=O)CNC(=S)c2cccc(C)c2)cc1 | 90* | i | i | -2 | i | i
Cc1ccc(-c2cc(C(=O)N/N=C/c3c[nH]c4ccccc34)[nH]n2)cc1 | -9 | . | . | . | . | -5.4*
